For 35 compounds, Potency and fluorescence, % of fluorescent control results are on record in PubChem BioAssay (Tox21).

Molecules are shown by their SMILES. Values without a mark were called inactive. A call without a number means that no potency is given here. Activity calls are given as the source filed them. Calls come from the whole dose curve; as a rule, active = well fitted curve in the direction sought with a large enough effect in the repeat runs; inconclusive = weak or mixed curves; inactive = flat fitted curve, though single readings scatter.
Potency is the fitted concentration of half-maximal effect; tags give direction and shape of the fitted curve or compound fluorescence and quenching.

This test is described as follows: qHTS assay to test for compound auto fluorescence at 590 nm (red) in HEK293 cell free culture (AID 720683). The note with it: cell-free medium autofluorescence, Ex540/Em590 red; series mostly up to 91.3 µM. The method, boiled down: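 Cell-free wells of DMEM with 10% FBS received compound, and intrinsic fluorescence was read at excitation/emission 540/590 nm. Values expressed as equivalence to Rose Bengal sodium.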
Background: Quantitative high-throughput screening tests each substance at several concentrations.
With `NCC(=O)CCC(=O)O`, the Potency result is “inactive”.

As to `O=C1OC(=O)C2C3C=CC(C3)C12` (stereo not given), the Potency entry is “inactive”. For the compound `C=C(C)C(=O)OCCOCC`, the Potency entry is “inactive”.

Turning to `CC1(c2ccccc2)OC(C(=O)O)=CC1=O` (stereo not given), the Potency entry is “inactive”.

For `C[N+](C)(C)CCOC(=O)CCC(=O)OCC[N+](C)(C)C`, the Potency entry was “inactive”. As for `CCOC(=O)Cc1cccc2ccccc12`, the Potency result was “inactive”. On to `CC(=O)c1ccc2c(c1)N(CCCN(C)C)c1ccccc1S2`, for which the fluorescence, % of fluorescent control was -0.0325% [at 18.6 µM]. On the same count and under the same terms, under `CN1CCN(C(c2ccccc2)c2ccccc2)CC1` stands 0.0321% [at 18.6 µM]. As to `CC1=CC=C(C(C)C)CC1`, the Potency entry is “inactive”.

For `C[C@H]1C[C@H]2[C@@H]3CCC4=CC(=O)C=C[C@]4(C)[C@@]3(Cl)[C@@H](O)C[C@]2(C)[C@@]1(O)C(=O)CO`, the Potency entry was “inactive”. Regarding `CCCCCCCCO[C@@H]1O[C@H](CO)[C@@H](O)[C@H](O)[C@H]1O`, the Potency entry is “inactive”. Turning to `CC(C)(O)c1ccc(CNC(=O)c2cccnc2Oc2ccc(F)cc2)cc1`, the Potency result was “inactive”. On the same count and under the same terms, under `c1ccc(CNCCNCc2ccccc2)cc1` stands “inactive”; under `COC(C)OC`, “inactive”.

For the compound `CC(COCCO)OCCO` (stereo not given), the Potency result is “inactive”.

Regarding `O=S(=O)(Oc1ccc(Cl)cc1)c1ccccc1`, the Potency result was “inactive”. On to `CCNc1cc(O)ccc1C`, for which the Potency result was “inactive”.

With `Nc1cccc([N+](=O)[O-])c1`, the Potency entry is “inactive”. For `CC/C=C\CCOC(=O)CC`, the Potency result is “inactive”. Consider `O=C(c1ccc(F)cc1)C1CCN(CCn2c(=S)[nH]c3ccccc3c2=O)CC1`, for which the Potency entry is “inactive”. `CCN(CC)c1ccc2c(-c3ccccc3C(=O)O)c3ccc(=[N+](CC)CC)cc-3oc2c1`: the Potency is 2 µM [fluorescent] (active). Regarding `CC(C)CC(=O)C1C(=O)c2ccccc2C1=O`, the Potency result was “inactive”. Same read-out and setting: the same measure for `CCCCc1ncc(/C=C(\Cc2cccs2)C(=O)O)n1Cc1ccc(C(=O)O)cc1`: “inactive”; for `CN(C)C(=O)NC1(c2ccccc2)CCN(CC[C@@]2(c3ccc(F)c(F)c3)CN(C(=O)c3ccccc3)CCO2)CC1`: “inactive”; for `CC(=O)NO`: “inactive”.

For the compound `COc1cc2nc(N3CCN(C(=O)C4COc5ccccc5O4)CC3)nc(N)c2cc1OC` (stereo not given), the Potency result was “inactive”. As for `CC1=CCCC(C)(C)C12CCC(C)O2` (stereo not given), the Potency result was “inactive”. On the same count and under the same terms, the same measure for `Nc1ccccc1S(=O)(=O)c1ccccc1`: “inactive”. In the case of `COc1ccc(C(=O)c2ccc(OC)cc2O)c(O)c1`, the Potency result is “inactive”. The same measure, in the same setting: the same measure for `C#CCN(C)CCCOc1ccc(Cl)cc1Cl`: “inactive”; for `C=CC1CC2C=CC1C2` (stereo not given): “inactive”. Turning to `CC(=O)c1ccc2c(c1)N(CCCN1CCC(CCO)CC1)c1ccccc1S2`, the fluorescence, % of fluorescent control was -0.134% [at 18.6 µM]. As to `COC(=O)c1ccc(I)cc1S(=O)(=O)NC(=O)Nc1nc(C)nc(OC)n1`, the Potency result was “inactive”. For `C=C1[C@H]2CC[C@@H]3[C@H]2C(C)(C)CCC[C@]13C`, the Potency result is “inactive”.

`COC(=O)C1=C(C)NC(COC(N)=O)=C(C(=O)OC(C)C)C1c1cccc(Cl)c1Cl` (stereo not given): the Potency entry was “inactive”.
